The campaign covered roughly 39,000 compounds. About 1,500 (3.8%) were called active. What follows is part of a selection rich in actives, with near analogues and random picks from the rest.
Test system: HSkMC (human skeletal muscle cells)
Experiment: cytotoxicity call (relative viability < 0.9)
Conditions: 10 µM

Compound | cytotoxicity call
Cc1ccc(S(=O)(=O)N(c2cccc(-n3cc(CCC(=O)NO)nn3)c2)S(=O)(=O)c2ccc(C)cc2)cc1 | active
C[C@@H]1CN([C@@H](C)CO)C(=O)c2cc(NC(=O)Nc3ccc(C(F)(F)F)cc3)ccc2O[C@@H]1CN(C)Cc1ccccc1 | active
COc1ccc(CN(C)C[C@@H]2Oc3ccc(NC(=O)CCN4CCOCC4)cc3CC(=O)N([C@@H](C)CO)C[C@@H]2C)cc1 | inactive
O=C(C[C@H]1C=C[C@@H](NS(=O)(=O)c2ccc(F)cc2)[C@@H](CO)O1)N1CCC(Cc2ccccc2)CC1 | inactive
C[C@H]1CCCCO[C@@H](CN(C)Cc2ccccc2)[C@@H](C)CN([C@@H](C)CO)C(=O)c2cc(NC(=O)Nc3ccc(C(F)(F)F)cc3)ccc2O1 | active
C[C@@H]1CN([C@@H](C)CO)C(=O)Cc2cc(NC(=O)C3CCCCC3)ccc2O[C@H]1CN(C)S(C)(=O)=O | inactive
COCCN1CCO[C@@H]2CN(Cc3cnn(C)c3)C[C@@H]21 | inactive
C[C@@H]1CN([C@@H](C)CO)C(=O)c2cc(NC(=O)Nc3ccc(C(F)(F)F)cc3)ccc2O[C@H]1CN(C)C(=O)NC1CCCCC1 | inactive
CC(C)NC(=O)Nc1ccc2c(c1)C(=O)N([C@@H](C)CO)C[C@H](C)[C@H](CN(C)S(=O)(=O)c1cccs1)O2 | inactive
C[C@@H]1CCCCO[C@H](CN(C)Cc2ccc3c(c2)OCO3)[C@H](C)CN([C@H](C)CO)C(=O)c2cc(NC(=O)Nc3ccc(C(F)(F)F)cc3)ccc2O1 | active
Cc1noc(C)c1NC(=O)Nc1ccc2c(c1)C(=O)N([C@@H](C)CO)C[C@@H](C)[C@@H](CN(C)CC1CCCCC1)OCCCC[C@H](C)O2 | inactive
CNC[C@H]1Oc2c(NS(=O)(=O)c3cn(C)cn3)cccc2C(=O)N([C@H](C)CO)C[C@H]1C | inactive
C[C@@H]1CN([C@@H](C)CO)C(=O)c2cc(NC(=O)CCC(F)(F)F)ccc2O[C@@H](C)CCCCO[C@H]1CN(C)C(=O)Nc1ccccc1 | inactive
COc1ccc(NC(=O)N(C)C[C@H]2OCCCC[C@H](C)Oc3ccc(NC(=O)C4CCCCC4)cc3C(=O)N([C@@H](C)CO)C[C@H]2C)cc1 | inactive
C[C@H]1O[C@@H](OC[C@H]2O[C@@H](O[C@H]3CC[C@]4(C)[C@H]5CCC6=C(CC[C@@]7(C(=O)O[C@@H]8O[C@H](CO)[C@@H](O)[C@H](O)[C@H]8O[C@@H]8O[C@H](CO)[C@@H](O)[C@H](O)[C@H]8O)CCC(C)(C)C[C@@H]67)[C@]5(C)CC[C@H]4C3(C)C)[C@H](O)[C@@H](O)[C@@H]2O)[C@H](O)[C@@H](O)[C@@H]1O | inactive
C[C@H](CO)N1C[C@H](C)[C@@H](CN(C)Cc2ccc(C(F)(F)F)cc2)OCCCC[C@H](C)Oc2ccc(NC(=O)Nc3ccccc3)cc2C1=O | inactive
CO[C@@H]1CN(C)C(=O)c2cc(NC(=O)C3CC3)ccc2OC[C@H](C)N(C(=O)C2CCOCC2)C[C@H]1C | inactive
C[C@H]1CN([C@@H](C)CO)C(=O)Cc2cc(NC(=O)C3CCCCC3)ccc2O[C@H]1CN(C)C(=O)Nc1ccc(C(F)(F)F)cc1 | inactive
CCCCCN1CC=C[C@@]23O[C@@H]4C=CCOC(=O)[C@@H]4[C@H]2C(=O)N([C@@H](C)CO)[C@@H]3C1=O | inactive
OC[C@H]1O[C@@H](n2cnc3c(NCc4ccco4)ncnc32)[C@H](O)[C@@H]1O | inactive
C[C@@H]1CN([C@@H](C)CO)C(=O)c2cc(NC(=O)Nc3ccc(C(F)(F)F)cc3)ccc2O[C@@H]1CN(C)C(=O)Nc1ccccc1 | active
C[C@H](CO)N1C[C@H](C)[C@@H](CN(C)C(=O)Nc2ccc(C(F)(F)F)cc2)Oc2c(NC(=O)Nc3ccc(C(F)(F)F)cc3)cccc2C1=O | active
COc1ccc2c3c(n(c2c1)C)[C@@H](CO)N(C[C@]13CCN(CC1)S(=O)(=O)C)C(=O)CN(C)C | inactive

Compound | cytotoxicity call
C[C@@H]1CN([C@H](C)CO)C(=O)c2cc(NC(=O)CCCCCC(=O)Nc3ccccc3N)ccc2O[C@H]1CN(C)C(=O)Nc1ccc(F)cc1 | inactive
C[C@H](CO)N1C[C@H](C)[C@@H](CN(C)C(=O)NC2CCCCC2)Oc2ccc(NC(=O)Nc3cccc4ccccc34)cc2C1=O | inactive
C[C@H](CO)N1C[C@H](C)[C@@H](CN(C)Cc2ccc(C(F)(F)F)cc2)OCCCC[C@H](C)Oc2ccc(NC(=O)Nc3ccc(C(F)(F)F)cc3)cc2C1=O | inactive
C[C@@H]1CCCCO[C@H](CN(C)Cc2ccc(C(F)(F)F)cc2)[C@@H](C)CN([C@@H](C)CO)C(=O)c2cc(NC(=O)Nc3ccc4c(c3)OCO4)ccc2O1 | active
C[C@H](CO)N1C[C@H](C)[C@H](CN(C)CC2CCCCC2)OCCCC[C@H](C)Oc2ccc(NC(=O)Nc3ccc(F)cc3)cc2C1=O | active
CCCCC(=O)OC1CCC2C3CCc4cc(O)ccc4C3CCC12C (stereo not drawn) | inactive
C[C@@H]1CN([C@H](C)CO)C(=O)Cc2cc(NC(=O)Nc3ccc(F)cc3)ccc2O[C@H]1CN(C)Cc1ccc(Cl)c(Cl)c1 | active
C[C@H](CO)N1C[C@H](C)[C@H](CN(C)Cc2ccncc2)OCCCC[C@H](C)Oc2ccc(NC(=O)NC3CCCCC3)cc2C1=O | inactive
Cc1ccc(S(=O)(=O)Nc2ccc3c(c2)CC(=O)N([C@H](C)CO)C[C@H](C)[C@H](CN(C)Cc2ccc(-c4ccccc4)cc2)O3)cc1 | inactive
CNC[C@H]1OCCCC[C@@H](C)Oc2ccc(NS(=O)(=O)c3cn(C)cn3)cc2C(=O)N([C@@H](C)CO)C[C@@H]1C | inactive
COCC#Cc1ccc2c(c1)O[C@@H](CN(C)C(=O)C1CCOCC1)[C@H](C)CN([C@H](C)CO)S2(=O)=O | inactive
COc1ccc(S(=O)(=O)Nc2ccc3c(c2)C(=O)N([C@H](C)CO)C[C@H](C)[C@H](CN(C)S(C)(=O)=O)OCCCC[C@@H](C)O3)cc1 | inactive
C[C@@H]1CN([C@@H](C)CO)C(=O)c2cc(NS(C)(=O)=O)ccc2O[C@@H]1CN(C)S(=O)(=O)c1ccccc1 | inactive
C[C@H](CO)N1C[C@H](C)[C@@H](CN(C)S(=O)(=O)c2cn(C)cn2)Oc2c(NC(=O)c3ccc(-c4nccs4)cc3)cccc2C1=O | inactive
CC(C)(C)C(=O)Nc1ccccc1F | inactive
CCc1c(c/2[nH]c1/C=C/1\N=C(/C(=C/3\N=C(/C=C/4\N/C(=C2)C(=C4C)C=C)[C@@H](C)[C@@H]3CCC(=O)O)CC(=O)N[C@@H](CC(=O)O)C(=O)O)C(=C1C)C(=O)O)C | inactive
C[C@H]1CN([C@@H](C)CO)C(=O)c2cccc(NS(=O)(=O)c3cn(C)cn3)c2O[C@H]1CN(C)S(=O)(=O)c1ccc(F)cc1 | inactive
C[C@H]1CN([C@@H](C)CO)C(=O)Cc2cc(NC(=O)Nc3ccccc3)ccc2O[C@H]1CN(C)Cc1ccc(C(F)(F)F)cc1 | active
C[C@H]1CN([C@@H](C)CO)C(=O)Cc2cc(NC(=O)C3CC3)ccc2O[C@H]1CN(C)S(=O)(=O)c1cn(C)cn1 | inactive
C=CC[C@H](CC(=O)NCCO)C(=O)N[C@@H](COC(=O)[C@@H](CC=C)CC(=O)OC(C)(C)C)Cc1c[nH]c2ccccc12 | inactive
Cc1ccc(S(=O)(=O)Nc2ccc3c(c2)CC(=O)N([C@H](C)CO)C[C@@H](C)[C@H](CN(C)Cc2ccc(C(F)(F)F)cc2)O3)cc1 | inactive
C[C@@H]1CN([C@@H](C)CO)C(=O)c2cccc(NC(=O)Nc3ccc(F)cc3)c2O[C@@H]1CN(C)Cc1ccc(C(F)(F)F)cc1 | inactive
C[C@@H]1CN([C@H](C)CO)C(=O)c2cccc(NC(=O)c3ccc(-c4nccs4)cc3)c2O[C@H]1CN(C)Cc1ccc(Cl)c(Cl)c1 | inactive

Compound | cytotoxicity call
Cc1ccc(NC(=O)c2ccc(CN3CCN(C)CC3)cc2)cc1Nc1nccc(-c2cccnc2)n1 | inactive
C[C@@H]1CCCCO[C@@H](CN(C)Cc2ccc3c(c2)OCO3)[C@@H](C)CN([C@@H](C)CO)C(=O)c2cc(NC(=O)Nc3ccc(C(F)(F)F)cc3)ccc2O1 | active
C[C@@H]1CCCCO[C@H](CN(C)S(=O)(=O)c2cccs2)[C@H](C)CN([C@@H](C)CO)C(=O)c2cc(NC(=O)Nc3ccc(C(F)(F)F)cc3)ccc2O1 | active
Cc1noc(C)c1S(=O)(=O)N(C)C[C@H]1Oc2ccc(N(C)C)cc2CC(=O)N([C@@H](C)CO)C[C@H]1C | inactive
Cc1ccc(NC(=O)c2ccc(CN3CC[C@H](N(C)C)C3)c(C(F)(F)F)c2)cc1Nc1nccc(-c2cncnc2)n1 | active
CN1C(=O)CS(=O)(=O)[C@@H]1c1ccccc1 | inactive
C[C@@H]1CN([C@H](C)CO)C(=O)c2cccc(NC(=O)Nc3ccccc3)c2O[C@@H]1CN(C)Cc1ccc(Cl)c(Cl)c1 | inactive
Cc1cccnc1[C@@H](NC(=O)C1CCN(CCOc2ccc(Cl)cc2Cl)CC1)c1ccc(Cl)cc1 | inactive
CCOC(=O)c1c(CN2CCN(c3ccccc3)CC2)n(C2CCCCC2)c2cc(Br)c(O)cc12 | active
C[C@@H]1CCCCO[C@H](CN(C)Cc2ccccc2)[C@H](C)CN([C@H](C)CO)C(=O)c2cc(NC(=O)Nc3ccc(F)cc3)ccc2O1 | inactive
C[C@H](CO)N1C[C@H](C)[C@@H](CN(C)S(=O)(=O)c2ccc(F)cc2)OCCCC[C@H](C)Oc2ccc(NC(=O)c3ccccc3)cc2C1=O | inactive
Cc1nn(C)c(COc2ccc(N3CCN(S(=O)(=O)N(C)C)CC3)cc2)c1-c1cccc2c(CCCOc3cccc4ccccc34)c(C(=O)O)n(CCN3CCNCC3)c12 | inactive
C[C@H]1CN([C@@H](C)CO)C(=O)c2cc(NS(=O)(=O)c3ccc(F)cc3)ccc2O[C@@H]1CN(C)Cc1ccc(-c2ccccc2)cc1 | inactive
COC[C@H]1CNN1C(=O)c1cc(C)oc1C | inactive
O=C(O)c1ccccc1-c1c2cc(I)c(=O)c(I)c-2oc2c(I)c(O)c(I)cc12 | active
C[C@H](NC(=O)C[C@H]1C[C@H]2c3cc(NC(=O)Nc4ccc(C(F)(F)F)cc4)ccc3O[C@H]2[C@H](CO)O1)c1ccccc1 | inactive
C[C@@H](NC(=O)C[C@@H]1CC[C@H](NC(=O)CN2CCOCC2)[C@H](CO)O1)c1ccccc1 | inactive
COc1ccc(CN(C)C[C@H]2Oc3ccc(NC(=O)Nc4ccc(C(F)(F)F)cc4)cc3C(=O)N([C@@H](C)CO)C[C@H]2C)cc1 | active
O=C(C[C@H]1C[C@H]2c3cc(NS(=O)(=O)c4ccc(F)cc4)ccc3O[C@H]2[C@@H](CO)O1)NCc1ccccc1F | inactive
C[C@H]1CN([C@@H](C)CO)C(=O)c2cc(NC(=O)Nc3ccc(F)cc3)ccc2O[C@@H]1CN(C)Cc1ccc(C(F)(F)F)cc1 | inactive
CCCNC(=O)N(C)C[C@@H]1Oc2cc(C#Cc3cccc(F)c3)ccc2S(=O)(=O)N([C@H](C)CO)C[C@@H]1C | inactive
COc1ccc(OCC(=O)NCC(=O)O)cc1 | inactive
